This note sets out measurements from PubChem BioAssay (NCI).

About 83,000 compounds went through this panel and 20% of them were active in at least one assay; those are over-represented in the sample as a whole.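 Negative percent growth values reflect cell death: -40 means 40% of the cells present at the start died, and -100 means all died.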 A number with no mark means an inactive call. Active and inactive are the calls of the source. The calls were made as follows: active = growth percent below 10; inactive = the rest.

Among the test systems are RPMI-8226 leukemia; OVCAR-8 ovarian; OVCAR-5 ovarian; OVCAR-4 ovarian; SK-OV-3 ovarian; IGROV1 ovarian; OVCAR-3 ovarian; HS 578T breast; NCI/ADR-RES ovarian; T-47D breast; BT-549 breast; MDA-MB-435 melanoma; SW-620 colon; MCF7 breast; HCT-116 colon; HCC-2998 colon; KM12 colon.
What all share (test): NCI-60 one-dose screen, 48 h (100 = growth as untreated, 0 = no growth, -100 = all killed)
Conditions in all cases: 10 µM unless noted

Turning to `O=C1C(Cl)=C(N=Nc2c(Cl)c(O)c3ccccc3c2O)C(=O)c2ccccc21`, the growth with RPMI-8226 leukemia is 69.2%; with OVCAR-8 ovarian it was 79.1%; with OVCAR-5 ovarian it was 121%; in the assay with OVCAR-4 ovarian, 72.3%; with SK-OV-3 ovarian it was 89.8%; in the assay on IGROV1 ovarian it was 60.1%. Besides, the growth in the assay with OVCAR-3 ovarian was 24.3%; with HS 578T breast, 55.3%; in the assay with NCI/ADR-RES ovarian, 73.8%; in the assay with T-47D breast, 66.9%; in the assay on BT-549 breast, 62%; in the assay on MDA-MB-435 melanoma, -31.7% (active). The growth in the assay with SW-620 colon was 90%; in the assay on MCF7 breast, 62.6%; with HCT-116 colon it was 70.4%; in the assay with HCC-2998 colon it was 74.4%; in the assay with KM12 colon, 86.4%.

In the case of `O=C(Nc1ccc(Cl)cc1)Nc1ccc(Oc2nncc3ccccc23)cc1`, the growth was -0.0795% (active) in the assay on RPMI-8226 leukemia; 19.4% in the assay on OVCAR-8 ovarian; -16% (active) in the assay with OVCAR-5 ovarian; -20.8% (active) in the assay with OVCAR-4 ovarian; 56.7% with SK-OV-3 ovarian; 8.16% (active) in the assay with IGROV1 ovarian. Moreover, the growth was -62.8% (active) in the assay on OVCAR-3 ovarian; 37.5% with HS 578T breast; 37.6% in the assay with NCI/ADR-RES ovarian; 10.2% in the assay on T-47D breast; -10.3% (active) in the assay with BT-549 breast; -33.3% (active) in the assay on MDA-MB-435 melanoma. In addition, the growth in the assay with SW-620 colon is -30.1% (active); with MCF7 breast it was 14.3%; in the assay on HCT-116 colon, -56.9% (active); with HCC-2998 colon, -42.2% (active); with KM12 colon, -32.3% (active).

As to `COc1ccc(-c2nn(-c3cccc(Cl)c3)cc2C2CC(c3ccccc3)=NN2C(C)=O)cc1` (stereo not drawn), the growth in the assay on RPMI-8226 leukemia is 97.6%; with OVCAR-8 ovarian it was 56.3%; in the assay on OVCAR-5 ovarian, 80.9%; with OVCAR-4 ovarian, 23.3%; in the assay with SK-OV-3 ovarian, 32.2%; in the assay on IGROV1 ovarian it was 57%. The growth was 80.6% with OVCAR-3 ovarian; 43.2% with HS 578T breast; 74.3% in the assay with NCI/ADR-RES ovarian; 44.7% with T-47D breast; 74.7% in the assay with BT-549 breast; 88.5% in the assay with MDA-MB-435 melanoma. In addition, the growth with SW-620 colon is 73.6%; with MCF7 breast it was 68%; in the assay with HCT-116 colon, 60.9%; in the assay on HCC-2998 colon, 95.4%; with KM12 colon, 96.4%.

Take `c1coc([C@@H]2C[C@@H]3Cc4ccc5ccccc5c4N2O3)c1`: the growth in the assay on RPMI-8226 leukemia is 97.3%; with OVCAR-8 ovarian, 99.4%; with OVCAR-5 ovarian it was 90.8%; in the assay on OVCAR-4 ovarian it was 92.4%; in the assay with SK-OV-3 ovarian it was 103%; in the assay with IGROV1 ovarian, 113%. The growth in the assay with OVCAR-3 ovarian is 114%; in the assay with HS 578T breast, 110%; in the assay with NCI/ADR-RES ovarian it was 99.8%; in the assay on T-47D breast, 104%; in the assay with BT-549 breast, 105%; in the assay with MDA-MB-435 melanoma it was 103%. The growth is 103% in the assay with SW-620 colon; 84.6% in the assay with MCF7 breast; 99.2% with HCT-116 colon; 107% with HCC-2998 colon; 107% in the assay with KM12 colon.

As for `O=C(O)c1ccc(NC(=O)c2ccc(Nc3ccnc(C(F)(F)F)c3)cc2)cc1`, the growth is 98.3% in the assay on RPMI-8226 leukemia; 102% in the assay on OVCAR-8 ovarian; 107% in the assay with OVCAR-5 ovarian; 103% with OVCAR-4 ovarian; 98.9% in the assay on SK-OV-3 ovarian; 105% in the assay on IGROV1 ovarian. The growth is 104% in the assay on OVCAR-3 ovarian; 96.8% with HS 578T breast; 102% in the assay on NCI/ADR-RES ovarian; 93.8% with T-47D breast; 109% in the assay with BT-549 breast; 104% in the assay on MDA-MB-435 melanoma. For the same compound, the growth in the assay with SW-620 colon is 105%; in the assay on MCF7 breast, 100%; with HCT-116 colon, 104%; with HCC-2998 colon, 103%; in the assay with KM12 colon, 93.2%.

Regarding `O=C1/C(=C/c2ccc3cccc(Cl)c3n2)SC(=S)N1CCc1ccc(O)cc1`, the growth is 82.2% with RPMI-8226 leukemia; 92.3% with OVCAR-8 ovarian; 106% in the assay on OVCAR-5 ovarian; 96.6% with OVCAR-4 ovarian; 93.2% in the assay with SK-OV-3 ovarian; 47% with IGROV1 ovarian. For the same compound, the growth with OVCAR-3 ovarian was 75.7%; in the assay on HS 578T breast, 73.8%; in the assay with NCI/ADR-RES ovarian it was 93%; in the assay on T-47D breast, 65.5%; with BT-549 breast, 95.2%; with MDA-MB-435 melanoma it was 85.5%. In addition, the growth in the assay on SW-620 colon is 95%; with MCF7 breast, 86.3%; in the assay with HCT-116 colon, 99.2%; in the assay on HCC-2998 colon, 118%; in the assay with KM12 colon it was 84.8%.

With `Cc1ccc2c(c1)O/C(=C\c1ccc([N+](=O)[O-])o1)C2=O`, the growth was -34.4% (active) in the assay on RPMI-8226 leukemia; -4.7% (active) with OVCAR-8 ovarian; 71.6% in the assay with OVCAR-5 ovarian; 5.62% (active) in the assay on OVCAR-4 ovarian; 91.1% with SK-OV-3 ovarian; -17.3% (active) in the assay with IGROV1 ovarian. The growth in the assay with OVCAR-3 ovarian was -15% (active); in the assay with HS 578T breast it was 106%; in the assay with NCI/ADR-RES ovarian, 78.5%; with T-47D breast, 41.4%; in the assay on BT-549 breast, 25.9%; in the assay with MDA-MB-435 melanoma, -8.75% (active). Further, the growth is -56.5% (active) in the assay on SW-620 colon; 9.48% (active) with MCF7 breast; -47.7% (active) in the assay on HCT-116 colon; 64.3% with HCC-2998 colon; 86% in the assay on KM12 colon.

For the compound `O=C(CSc1nc2c(n1Nc1ccccc1)-c1ccccc1SC2)Nc1nc(-c2ccc(Cl)cc2)cs1`, the growth was 86.1% in the assay on RPMI-8226 leukemia; 57.3% in the assay with OVCAR-8 ovarian; 93.6% in the assay with OVCAR-5 ovarian; 8.37% (active) in the assay with OVCAR-4 ovarian; 82.9% with SK-OV-3 ovarian; 86% in the assay with IGROV1 ovarian. Moreover, the growth in the assay with OVCAR-3 ovarian is 65.7%; with HS 578T breast it was 23.4%; in the assay on NCI/ADR-RES ovarian it was 66%; with T-47D breast it was 66.8%; in the assay with BT-549 breast, 93.9%; in the assay with MDA-MB-435 melanoma, 61%. Moreover, the growth in the assay on SW-620 colon is 28.2%; in the assay on MCF7 breast, 68.9%; in the assay on HCT-116 colon it was 36.9%; in the assay with HCC-2998 colon, 102%; in the assay with KM12 colon, 48.5%.

As to `COC(=O)C[C@@H]1CC=CC(=O)/C1=C(O)/C=C/c1ccccc1`, the growth in the assay with RPMI-8226 leukemia was 31.3%; in the assay on OVCAR-8 ovarian, 10.6%; with OVCAR-5 ovarian, -83.8% (active); with OVCAR-4 ovarian, -10.7% (active); in the assay with SK-OV-3 ovarian, 32.6%; in the assay on IGROV1 ovarian, -72.9% (active). The growth in the assay with OVCAR-3 ovarian is -92.5% (active); in the assay with HS 578T breast, 12.5%; with NCI/ADR-RES ovarian, 17.6%; in the assay on T-47D breast it was -6.15% (active); in the assay on BT-549 breast, -36.3% (active); in the assay on MDA-MB-435 melanoma, -32.1% (active). Also, the growth is -81.7% (active) in the assay with SW-620 colon; -3.08% (active) in the assay on MCF7 breast; -92.2% (active) with HCT-116 colon; -95.1% (active) in the assay on HCC-2998 colon; -76.3% (active) in the assay on KM12 colon.
